Laboratory results: PubChem BioAssay AID1159580 (chemical genetic matrix, 2015)
Values joined by “and” are separate entries in the source; they are usually repeats but may differ in a detail not shown here. Equal values may be shown once. Hit rate of the full screen: of about 5,500 compounds, about 2,000 (36%) were called active. About 18% were inconclusive and are not listed. Cut-off read from the data, not from the text of the source: active = normalized growth mostly below about 0.91 (no sharp cut-off); inconclusive = no clear call, values can overlap the other calls; inactive = mostly above about 0.92. Some of the results follow. More than one record can exist for a structure, and the calls need not agree.

Experiment: chemical genetic growth profiling, strain panel (AID 1159580);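 note: tested at 20 µM; growth read once vehicle control cultures reached saturation at 30 °C; 1 = growth at the plate median or of vehicle wells; lower values mean less growth of the strain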
Settings: growth OD

COc1ccccc1N1CCNCC1
normalized growth (S. cerevisiae deletion strains, locus YAL013W, strain DEP1, stronger effect = lower value): 1.01 (inactive) and 0.975 (inactive)
normalized growth (S. cerevisiae deletion strains, locus YAL040C, strain CLN3, stronger effect = lower value): 0.965 (inactive)
normalized growth (S. cerevisiae deletion strains, locus YBR021W, strain FUR4, stronger effect = lower value): 1.01 (inactive)
normalized growth (S. cerevisiae deletion strains, locus YBR229C, strain ROT2, stronger effect = lower value): 1.01 (inactive)
normalized growth (S. cerevisiae deletion strains, locus YCL029C, strain bik1, stronger effect = lower value): 1.03 (inactive)
normalized growth (S. cerevisiae deletion strains, locus YCL061C, strain MRC1 (second series), stronger effect = lower value): 0.993 (inactive)
normalized growth (S. cerevisiae deletion strains, locus YDL035C, strain GPR1, stronger effect = lower value): 1.01 (inactive)
normalized growth (S. cerevisiae deletion strains, locus YDL074C, strain BRE1, stronger effect = lower value): 1.01 (inactive)
normalized growth (S. cerevisiae deletion strains, locus YDL101C, strain DUN1, stronger effect = lower value): 1 (inactive)
normalized growth (S. cerevisiae deletion strains, locus YDL134C, strain PPH21, stronger effect = lower value): 1.01 (inactive)
normalized growth (S. cerevisiae deletion strains, locus YDL185W, strain tfp1, stronger effect = lower value): 1.03 (inactive)
normalized growth (S. cerevisiae deletion strains, locus YDL192W, strain arf1, stronger effect = lower value): 1.03 (inactive)
normalized growth (S. cerevisiae deletion strains, locus YDR101C, strain arx1, stronger effect = lower value): 1.02 (inactive)
normalized growth (S. cerevisiae deletion strains, locus YDR150W, strain NUM1, stronger effect = lower value): 1 (inactive) and 0.996 (inactive)
normalized growth (S. cerevisiae deletion strains, locus YDR162C, strain NBP2, stronger effect = lower value): 1.01 (inactive)
normalized growth (S. cerevisiae deletion strains, locus YDR318W, strain mcm21, stronger effect = lower value): 1.03 (inactive)
normalized growth (S. cerevisiae deletion strains, locus YDR363W, strain ESC2, stronger effect = lower value): 0.962 (inactive)
normalized growth (S. cerevisiae deletion strains, locus YDR388W, stronger effect = lower value): 1.03 (inactive)
normalized growth (S. cerevisiae deletion strains, locus YDR502C, strain sam2, stronger effect = lower value): 1.02 (inactive)
normalized growth (S. cerevisiae deletion strains, locus YEL061C, strain CIN8, stronger effect = lower value): 1.01 (inactive)
normalized growth (S. cerevisiae deletion strains, locus YER002W, strain NOP16, stronger effect = lower value): 0.99 (inactive)
normalized growth (S. cerevisiae deletion strains, locus YER110C, stronger effect = lower value): 1.03 (inactive)
normalized growth (S. cerevisiae deletion strains, locus YER155C, strain BEM2, stronger effect = lower value): 1.01 (inactive)
normalized growth (S. cerevisiae deletion strains, locus YER167W, strain BCK2, stronger effect = lower value): 1.03 (inactive)
normalized growth (S. cerevisiae deletion strains, locus YGL078C, strain dbp3, stronger effect = lower value): 1.02 (inactive)
normalized growth (S. cerevisiae deletion strains, locus YGL086W, strain mad1, stronger effect = lower value): 1.02 (inactive)
normalized growth (S. cerevisiae deletion strains, locus YGL248W, strain PDE1, stronger effect = lower value): 1.01 (inactive)
normalized growth (S. cerevisiae deletion strains, locus YGR078C, strain PAC10, stronger effect = lower value): 1 (inactive)
normalized growth (S. cerevisiae deletion strains, locus YGR135W, strain pre9, stronger effect = lower value): 1.02 (inactive)
normalized growth (S. cerevisiae deletion strains, locus YGR229C, strain SMI1, stronger effect = lower value): 0.999 (inactive)
normalized growth (S. cerevisiae deletion strains, locus YGR252W, strain gcn5, stronger effect = lower value): 1.05 (inactive)
normalized growth (S. cerevisiae deletion strains, locus YHR030C, strain SLT2, stronger effect = lower value): 0.999 (inactive)
normalized growth (S. cerevisiae deletion strains, locus YHR079C, strain IRE1 (second series), stronger effect = lower value): 1.03 (inactive)
normalized growth (S. cerevisiae deletion strains, locus YHR094C, strain hxt1, stronger effect = lower value): 1.03 (inactive)
normalized growth (S. cerevisiae deletion strains, locus YHR129C, strain ARP1, stronger effect = lower value): 1 (inactive)
normalized growth (S. cerevisiae deletion strains, locus YHR200W, strain rpn10, stronger effect = lower value): 1.03 (inactive)
normalized growth (S. cerevisiae deletion strains, locus YIL066C, strain RNR3, stronger effect = lower value): 1.01 (inactive)
normalized growth (S. cerevisiae deletion strains, locus YIL073C, strain SPO22, stronger effect = lower value): 1.12 (inactive)
normalized growth (S. cerevisiae deletion strains, locus YIL125W, strain kgd1, stronger effect = lower value): 1.02 (inactive)
normalized growth (S. cerevisiae deletion strains, locus YIR030C, strain dcg1, stronger effect = lower value): 1.04 (inactive)
normalized growth (S. cerevisiae deletion strains, locus YJL095W, strain BCK1, stronger effect = lower value): 1 (inactive)
normalized growth (S. cerevisiae deletion strains, locus YJL134W, strain LCB3, stronger effect = lower value): 0.999 (inactive)
normalized growth (S. cerevisiae deletion strains, locus YJL168C, strain set2, stronger effect = lower value): 1.04 (inactive)
normalized growth (S. cerevisiae deletion strains, locus YJL187C, strain SWE1 (second series), stronger effect = lower value): 1.01 (inactive)
normalized growth (S. cerevisiae deletion strains, locus YJR043C, strain POL32, stronger effect = lower value): 1.01 (inactive)
normalized growth (S. cerevisiae deletion strains, locus YJR075W, strain HOC1, stronger effect = lower value): 0.969 (inactive) and 0.984 (inactive)
normalized growth (S. cerevisiae deletion strains, locus YKL009W, strain mrt4, stronger effect = lower value): 0.986 (inactive)
normalized growth (S. cerevisiae deletion strains, locus YKL068W, stronger effect = lower value): 1.01 (inactive)
normalized growth (S. cerevisiae deletion strains, locus YKL085W, strain MDH1 (second series), stronger effect = lower value): 1.04 (inactive)
normalized growth (S. cerevisiae deletion strains, locus YKL085W, strain MDH1, stronger effect = lower value): 1.04 (inactive)
normalized growth (S. cerevisiae deletion strains, locus YKL190W, strain CNB1, stronger effect = lower value): 0.994 (inactive)
normalized growth (S. cerevisiae deletion strains, locus YKR001C, strain vps1, stronger effect = lower value): 1.04 (inactive)
normalized growth (S. cerevisiae deletion strains, locus YLR039C, strain RIC1, stronger effect = lower value): 1.05 (inactive)
normalized growth (S. cerevisiae deletion strains, locus YLR058C, strain SHM2, stronger effect = lower value): 1.01 (inactive)
normalized growth (S. cerevisiae deletion strains, locus YLR102C, strain apc9, stronger effect = lower value): 1.04 (inactive)
normalized growth (S. cerevisiae deletion strains, locus YLR262C, strain YPT6, stronger effect = lower value): 1.06 (inactive)
normalized growth (S. cerevisiae deletion strains, locus YLR268W, strain sec22, stronger effect = lower value): 1.02 (inactive)
normalized growth (S. cerevisiae deletion strains, locus YLR330W, strain CHS5, stronger effect = lower value): 1 (inactive)
normalized growth (S. cerevisiae deletion strains, locus YLR342W, strain FKS1 (second series), stronger effect = lower value): 1.01 (inactive)
normalized growth (S. cerevisiae deletion strains, locus YLR371W, strain rom2, stronger effect = lower value): 1.03 (inactive)
normalized growth (S. cerevisiae deletion strains, locus YLR418C, strain cdc73, stronger effect = lower value): 1.04 (inactive)
normalized growth (S. cerevisiae deletion strains, locus YML016C, strain PPZ1, stronger effect = lower value): 1.01 (inactive)
normalized growth (S. cerevisiae deletion strains, locus YML032C, strain rad52, stronger effect = lower value): 1.03 (inactive)
normalized growth (S. cerevisiae deletion strains, locus YML124C, strain tub3, stronger effect = lower value): 1.02 (inactive)
normalized growth (S. cerevisiae deletion strains, locus YMR078C, strain ctf18, stronger effect = lower value): 1.04 (inactive)
normalized growth (S. cerevisiae deletion strains, locus YMR223W, strain ubp8, stronger effect = lower value): 1.03 (inactive)
normalized growth (S. cerevisiae deletion strains, locus YMR263W, strain SAP30, stronger effect = lower value): 0.997 (inactive) and 0.985 (inactive)
normalized growth (S. cerevisiae deletion strains, locus YMR307W, strain GAS1, stronger effect = lower value): 0.992 (inactive) and 1 (inactive)
normalized growth (S. cerevisiae deletion strains, locus YNL067W, strain RPL9B, stronger effect = lower value): 1 (inactive)
normalized growth (S. cerevisiae deletion strains, locus YNL128W, strain TEP1, stronger effect = lower value): 1.01 (inactive)
normalized growth (S. cerevisiae deletion strains, locus YNL153C, strain GIM3, stronger effect = lower value): 0.987 (inactive) and 1.27 [resistant] (active)
normalized growth (S. cerevisiae deletion strains, locus YNL175C, strain NOP13, stronger effect = lower value): 0.992 (inactive)
normalized growth (S. cerevisiae deletion strains, locus YNL197C, strain WHI3, stronger effect = lower value): 1.02 (inactive)
normalized growth (S. cerevisiae deletion strains, locus YNL224C, strain SQS1, stronger effect = lower value): 0.994 (inactive)
normalized growth (S. cerevisiae deletion strains, locus YNL233W, strain BNI4, stronger effect = lower value): 1.02 (inactive)
normalized growth (S. cerevisiae deletion strains, locus YNL250W, strain rad50, stronger effect = lower value): 1.05 (inactive)
normalized growth (S. cerevisiae deletion strains, locus YNL271C, strain bni1, stronger effect = lower value): 1.04 (inactive)
normalized growth (S. cerevisiae deletion strains, locus YNL298W, strain CLA4, stronger effect = lower value): 1.05 (inactive)
normalized growth (S. cerevisiae deletion strains, locus YNL307C, strain MCK1, stronger effect = lower value): 1.05 (inactive)
normalized growth (S. cerevisiae deletion strains, locus YNL322C, strain KRE1, stronger effect = lower value): 1.01 (inactive) and 0.972 (inactive)
normalized growth (S. cerevisiae deletion strains, locus YNR052C, strain pop2, stronger effect = lower value): 1.03 (inactive)
normalized growth (S. cerevisiae deletion strains, locus YOL006C, strain TOP1, stronger effect = lower value): 0.997 (inactive)
normalized growth (S. cerevisiae deletion strains, locus YOL012C, strain htz1): 0.807 (inactive)
normalized growth (S. cerevisiae deletion strains, locus YOL147C, strain pex11, stronger effect = lower value): 1.02 (inactive)
normalized growth (S. cerevisiae deletion strains, locus YOR061W, strain CKA2, stronger effect = lower value): 1.01 (inactive)
normalized growth (S. cerevisiae deletion strains, locus YOR069W, strain VPS5, stronger effect = lower value): 0.997 (inactive)
normalized growth (S. cerevisiae deletion strains, locus YOR083W, strain WHI5 (second series), stronger effect = lower value): 1 (inactive)
normalized growth (S. cerevisiae deletion strains, locus YOR136W, strain idh2, stronger effect = lower value): 1.03 (inactive)
normalized growth (S. cerevisiae deletion strains, locus YOR144C, strain elg1, stronger effect = lower value): 1.03 (inactive)
normalized growth (S. cerevisiae deletion strains, locus YOR184W, strain ser1, stronger effect = lower value): 1.05 (inactive)
normalized growth (S. cerevisiae deletion strains, locus YOR316C, strain cot1, stronger effect = lower value): 1.03 (inactive)
normalized growth (S. cerevisiae deletion strains, locus YPL055C, strain LGE1, stronger effect = lower value): 1.03 (inactive) and 0.983 (inactive)
normalized growth (S. cerevisiae deletion strains, locus YPL241C, strain CIN2, stronger effect = lower value): 1.01 (inactive)
normalized growth (S. cerevisiae deletion strains, locus YPR119W, strain clb2, stronger effect = lower value): 1.02 (inactive)
normalized growth (S. cerevisiae deletion strains, locus YPR141C, strain kar3, stronger effect = lower value): 1.03 (inactive)
normalized growth (S. cerevisiae deletion strains, locus YPR163C, strain tif3, stronger effect = lower value): 1.03 (inactive)
normalized growth (S. cerevisiae deletion strains, locus YPR167C, strain met16, stronger effect = lower value): 1.03 (inactive)
normalized growth (S. cerevisiae deletion strains, strain wtn01, stronger effect = lower value): 1.01 (inactive)
normalized growth (S. cerevisiae strains, strain wild type, stronger effect = lower value): 1.01 (inactive)
